Measured values: PubChem BioAssay AID588855 (National Center for Advancing Translational Sciences (NCATS), 2011)
Hit rate of the full screen: of about 410,000 compounds, about 5,000 (1.2%) were called active. Roughly 13% stayed inconclusive and do not appear here. Calls come from the whole dose curve; as a rule, active = well fitted inhibition curve with a large enough effect; inconclusive = small, poorly fitted or top-dose-only effect; inactive = no such curve, though single readings can be large or run the other way. For the sample, actives were picked, then their nearest neighbours and some compounds at random.

Assay: qHTS for Inhibitors of TGF-b; note: nearly all actives have a fitted effect of over 65% in size
Conditions: HepG2 CAGA-GFP TGF-b/SMAD3 reporter, GFP fluorescence, 18 h, TGF-beta stimulated, 500 pg/mL final; series mostly up to 46.1 µM; activity, negative = inhibition: at the top concentration
Procedure, shortened: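 TGF-beta reporter screen: HEPG2 CAGA-GFP, 1% FBS, 500 pg/mL TGF-beta final, 18 h; per-cell GFP summed per well; curves fitted and categorized by class.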
% is set by controls: 0 for no effect and ±100 for the full control effect; potency is the fitted concentration of half-maximal effect.

activity, negative = inhibition, inactive:
CCOc1ccc(NC(=O)CCc2c(C)nn(-c3ccc(N4CCCC4)nn3)c2C)cc1 -14.8%
COc1ccc2[nH]c3c(c2c1)CCN1C(=O)C(CC(=O)NCCCN(C)C)C[C@H](C(=O)N2CCOCC2)[C@@]31CCC1CCCC1 (stereo partly drawn) 3.02%
Cc1ccc(C)c(CN2C(=O)c3ccccc3S(=O)c3ccc(C(=O)N4CCOCC4)cc32)c1 (stereo not drawn) -28.2%
COc1ccc(-c2nc(CN3CCC(C(=O)NCc4ccccc4)CC3)c(C)o2)cc1OC 1.86%
Cc1ccc(NC(=O)c2cccnc2C(=O)Nc2ccc(C)cc2)cc1 -10.9%
O=C(CC1C(=O)N(c2ccccc2)C(=O)N1CCc1cccs1)Nc1ccc(F)cc1 (stereo not drawn) -1.13%
CCOc1cccc(NC(=O)c2ccc(F)c(S(=O)(=O)N(CC)c3cccc(C)c3)c2)c1 -2.74%
CCOc1ccc2nc(C(=O)N3CCCC(C)C3)sc2c1 (stereo not drawn) 3.8%
Cc1ccc(-c2nc3cccc(C)n3c2Nc2ccc3c(c2)OCCO3)cc1 8.92%
O=C(COc1ccccc1C(=O)Nc1ccccc1)Nc1cccc(F)c1 -3.63%
CCCCSc1ncnc2c1sc1nc(N3CCOCC3)c3c(c12)CCCC3 4.55%
Cc1cc2c(C)nc(N/N=C/c3ccccc3)nc2o1 1.98%
COc1ccc(-c2ccc(OC)c(C3C4C=CCC(C)C4C(=O)N3Cc3ccccc3)c2)cc1C (stereo not drawn) 6.54%
CCOC(=O)c1cc2c(n(-c3ccc(C)cc3)c1=O)CCCC2=O 4.92%
CCOc1ccc(NC(=O)c2cc(S(=O)(=O)N3CCCC3)c[nH]2)cc1 -24.4%
COc1ccc(Cl)cc1NC(=O)c1sc2nc3c(cc2c1N)CN(C)CC3 0.0406%
COc1ccc(CCNC(=O)c2cc(=O)c3c(C)cc(C)cc3o2)cc1OC -1.84%
O=C(NCc1ccc(F)cc1)c1ccc2nc(N3CCCCC3)sc2c1 -18.5%
O=C(Nc1cccc2cccnc12)C(F)(F)F -0.477%
COc1ccc(NC(=O)C2CCCN(S(=O)(=O)c3c(C)[nH]c(=O)[nH]c3=O)C2)c(OC)c1 (stereo not drawn) -24.4%
O=C(CCS(=O)(=O)c1ccccc1)Nc1nc2c(s1)CCCC2 -22.5%
COc1ccccc1CNC(=O)NCc1noc2ccc(C)cc12 1.22%
COc1ccccc1NC(=O)CSc1oc(-c2ccco2)nc1S(=O)(=O)c1ccc(Br)cc1 -1.11%
CN(C)c1ccc(/C=c2\[nH]c(=O)/c(=C/c3ccc(N(C)C)cc3)[nH]c2=O)cc1 9.71%
N#Cc1ccc[n+](CC(=O)c2ccc(O)c(O)c2)c1 18.3%
O=[N+]([O-])c1ccc(S(=O)(=O)N2CCN(c3nc(-c4ccccc4)nc4ccccc34)CC2)cc1 3.85%
Cc1ccc(-c2cc(-c3coc4ccccc4c3=O)c3c(n2)-c2cc(Cl)ccc2OC3)cc1 0.312%
CC1=NNC(=O)C1CCC(=O)N/N=C(\C)c1ccc(Cl)cc1 (stereo not drawn) -12.6%
CCOc1ccc(NC(=O)c2c(NC(=O)Cc3ccccc3)sc3c2CCC(C)C3)cc1 (stereo not drawn) -6.64%
CN1CCN(CCCCOc2cccc3ccccc23)CC1 -3.76%
COc1cc(NC(=O)c2noc3c2CSc2ccccc2-3)cc(OC)c1OC -8.23%
CCOc1c2ccc(C(=O)NCc3ccc4c(c3)OCO4)cc2nn1C -8.29%
CN1C(=O)c2[nH]nc(-c3ccc(F)cc3)c2C1c1ccccn1 (stereo not drawn) -0.168%
Cc1ccc(S(=O)(=O)/N=S(\C)C(C)C)cc1 (stereo not drawn) 26%
CN(N=O)c1ccc(C=C2c3ccccc3-c3ccccc32)cc1 15.6%
CCOC(=O)c1c(NC(=O)c2cc(CC)on2)sc(C(C)=O)c1C 8.3%
Cc1ccc(Nc2c(-c3ccc(N(C)C)cc3)nc3nc[nH]n23)cc1 9.98%
COc1ccc(CCC(=O)NCc2ccc3c(c2)CCN3C(=O)c2ccc(F)cc2)cc1 13.9%
COc1cccc(N2CC(NC(=O)/C=C\c3ccccc3)CC2=O)c1 (stereo not drawn) -8.37%
COC(=O)c1c(C)oc2ccc(N(C(=O)Oc3ccccc3)S(=O)(=O)c3ccccc3)cc12 -0.887%
Cc1cccc(N(C)C(=O)CS(=O)(=O)c2cccc3nsnc23)c1 -0.304%
Cc1ccc(Cl)cc1NC(=O)CSc1nc2ccccc2nc1Cc1ccccc1 -4.85%
CC(C)CNc1ncnc2c1nnn2C -15.1%
CCOc1ccc(OCCSc2nc3ccccc3n2CC(=O)O)cc1 6.92%
O=C(O)c1ccc2c(c1)N(Cc1ccc(F)cc1)C(=O)c1ccccc1S2=O (stereo not drawn) -28.9%
O=[N+]([O-])c1ccccc1SNc1ccccn1 -21.9%
COc1ccccc1NC(=O)c1cc(Cl)nnc1Cl 2.59%
CCOc1ccc(NC(=O)CN(Cc2ccccc2)S(=O)(=O)c2ccc(Cl)cc2)cc1 -14.5%
CN(C)C(=O)c1cccc(-c2cnc3c(NC=O)cc(-c4ccc(C(=O)N5CCOCC5)cc4)cn23)c1 -1.01%
Cc1ccn2c(-c3csc(Nc4ccc(C(=O)O)cc4)n3)c(C)nc2c1 -5.02%
CCOC(=O)c1c(C)[nH]c(CCC(=O)Nc2ccc(OC)c(OC)c2)c1C -4.89%
O=C(O)c1ccc(Nc2nc(-c3ccccc3)c3cc(Br)ccc3n2)cc1 6.9%
COc1ccc(-c2nc3c4ccccc4n(CC(=O)Nc4ccc(C(C)=O)cc4)c(=O)n3n2)cc1 -19%
Cc1ccc([N+](=O)[O-])cc1S(=O)(=O)N1CCCN(C)CC1 -1.45%
CCCN(CC1COc2ccccc2O1)C(=S)Nc1ccc(C)cc1 (stereo not drawn) 0%
CCOC(=O)c1ccc(NC2=CC(c3ccc(OCC)cc3)N(c3ccc(C(=O)OCC)cc3)C2=O)cc1 (stereo not drawn) 11.5%
COc1cc2nc(NCC(C)c3ccccc3)n3nc(-c4ccccc4)nc3c2cc1OC (stereo not drawn) 1.87%
COC(=O)c1ccc(OCC(=O)NC(C)(C)C)cc1 4.89%
C/C(=N\NC(=O)CSc1nc2ccccc2c(=O)n1-c1ccccc1C)c1cccs1 -10.3%
Cc1csc2nc(COC(=O)c3ccc(NC(=O)COc4ccccc4F)cc3)cc(=O)n12 -17.6%
CCOC(=O)c1ccc(NC(=O)CC2C(=O)N(c3cccc(OC)c3)C(=O)N2C2CCCCC2)cc1 (stereo not drawn) -42.9%
CCOC(=O)c1ccc(-c2ccc(/C=C(\C#N)C(=O)Nc3ccc(C)cc3)o2)cc1 -1.98%
Cc1onc(-c2c(F)cccc2Cl)c1C(=O)N(C)CC(=O)Nc1cccc(F)c1 -2.61%
Cc1ccc(CNC(=O)CSc2c(C)cnc3c2c(=O)n(C)c(=O)n3C)cc1 3.08%
O=C(c1ccc2c(c1)N(Cc1ccccc1F)C(=O)c1ccccc1S2(=O)=O)N1CCOCC1 1.56%
O=S(=O)(NCc1ccccn1)c1ccc(Br)s1 14.4%
COc1cc2[nH]c(C)c(CCN3CCN(c4ccccc4)CC3)c2cc1OC -37.4%
CCOC(=O)c1cc(OC(=O)c2ccccc2Cl)n(-c2ccccc2)n1 -17.4%
O=C(CSc1nc(Nc2ccc(F)c(F)c2)c2ccccc2n1)c1ccc(Cl)cc1 0%
CC(C)c1ccc(OCC(=O)N(Cc2ccc(N(C)C)cc2)C2CCS(=O)(=O)C2)cc1 (stereo not drawn) -13.8%
Cc1ccc(-n2c3nc(=O)[nH]c(=O)c-3cc3c(Cl)cccc32)cc1 8.21%
Cc1ccc(CCNC(=O)c2ccc(CS(=O)(=O)Cc3cccc(C)c3)o2)cc1 -36%
COC(=O)c1cc(Oc2ccc(S(=O)(=O)N3CCOCC3)cc2[N+](=O)[O-])cc(C(=O)OC)c1 -15.1%
Cn1c(C(=O)Nc2cccc(C(F)(F)F)c2)cc2c(=O)n3ccccc3nc21 -8%
CCOc1ccccc1NC(=O)Cn1c(=O)n(Cc2ccccc2)c(=O)c2c(C)c(C(=O)N(C)C)sc21 -4.55%

Potency, active:
COc1cc(CC(=O)Nc2nc(-c3ccc(F)c(F)c3)cs2)cc(OC)c1OC 11.2 µM
C=C1C(=O)[C@]23C[C@H]1CCC2[C@@]1(C)C(C[C@@H]3O)[C@](C)(C(=O)O)CC[C@@H]1O (stereo partly drawn) 10 µM
Cc1ccc(Nc2nc(-c3ccc(O)cc3O)cs2)nc1 12.6 µM
CCCCN1C(=O)c2[nH]nc(-c3ccccc3O)c2C1c1cccc(OCc2ccccc2)c1 (stereo not drawn) 15.8 µM
Cc1cccc(NS(=O)(=O)c2ccc(-c3cnc(C4CC4)o3)cc2)c1 11.2 µM
CCC(C)N1C(=O)S/C(=C/c2ccc(Sc3nc4ccccc4[nH]3)o2)C1=O (stereo not drawn) 11.2 µM
O=C(CSc1cccc2cccnc12)N/N=C/c1cccnc1 4.47 µM
CC1=C(c2ccc(C)cc2)S(=O)(=O)NC1=NCCCN1CCN(c2cc(C)ccc2C)CC1 20 µM
Cc1ccccc1NCC(=O)N/N=C\c1ccc([N+](=O)[O-])s1 11.2 µM
COc1ccc(S(=O)(=O)NCCCCOc2ccc(Cl)cc2)cc1 12.6 µM
Cc1ccc(Cl)cc1N(C)C(=O)C1CCCN(c2ncnc3onc(-c4ccc(F)cc4)c23)C1 (stereo not drawn) 11.2 µM
Nc1ccc(Nc2ccccc2)cc1 14.1 µM
Oc1ccc(Br)cc1/C=N/Nc1ccccn1 0.562 µM
Cc1nc(N=C(N)N)nc2c(C)cccc12 11.2 µM
Cc1onc(NC(=O)c2ccc([N+](=O)[O-])o2)c1Br 11.2 µM
Cc1cc(C(=O)Nc2cccc(C(F)(F)F)c2)c2c(C)nn(-c3cccc(F)c3)c2n1 7.08 µM
CC(=O)/C(=N\Nc1ccc(Cl)cc1Cl)Sc1cccc2cccnc12 2.82 µM
Fc1ccc(Nc2nc(SCc3ccccc3Cl)nc3ccccc23)cc1 17.8 µM
COc1ccccc1-c1cc(C(F)(F)F)nc(S(=O)(=O)CCCC(=O)Nc2ccc(F)cc2F)n1 3.98 µM
CCN(CC)S(=O)(=O)c1ccc(N2CCCC2)c(NC(=O)c2ccc([N+](=O)[O-])o2)c1 11.2 µM
OCCCNc1nccc(-c2cc(Nc3cccc(Cl)c3)ncn2)n1 0.447 µM
Cc1ccc(-c2cccc([C@H]3[C@@H]4C=CC[C@@H](C)[C@@H]4C(=O)N3Cc3ccccc3)c2)cc1 20 µM
COc1cncc(-c2cnc3sc(NCCc4ccccn4)nn23)c1 7.94 µM
